FMDV inh: foot and mouth disease virus antiviral activity; FMDV antiviral cell-based qHTS; Potency, µM (top dose mostly 57.9 µM), actives largely listed as inhibitors; hit rate 1.2% among 410,000; calls by dose curve; tested in HEK293T cells; further: read-out not given here; nearly all actives have a fitted effect of over 45% in size
VACV Venus inh: vaccinia inhibition (Venus reporter); Vaccinia virus Venus reporter expression, fluorescence; Potency, µM (doses to about 36.5 µM), actives largely listed as inhibitors; hit rate 0.46% among 330,000; calls by dose curve; tested in A549 cells; further: nearly all actives have a fitted effect of over 30% in size
MARV entry inh: inhibitors of Marburg virus binding or cell entry; Marburg virus pseudotyped entry inhibition, cell reporter; Potency, µM (series often up to 37.8 µM), usual class: inhibitors; hit rate 1.8% among 300,000; calls by dose curve; tested in HEK293 cells
VACV mCherry inh: vaccinia inhibition (mCherry reporter); Vaccinia virus mCherry reporter infection, fluorescence; Potency, µM (top dose mostly 36.5 µM), usual class: inhibitors; hit rate 0.63% among 310,000; calls by dose curve; tested in A549 cells; further: nearly all actives have a fitted effect of over 35% in size
Sm TGR block: blocks Schistosoma mansoni thioredoxin glutathione reductase | Q962Y6 | purified TGR, DTNB reduction, TNB absorbance 405 nm | Potency, µM (series often up to 114 µM), actives largely listed as inhibitors | hit rate 3% among 360,000 | AID 485364; active means well fitted inhibition curve with a large enough effect; inconclusive means small, poorly fitted or top-dose-only effect; inactive means no such curve, though single readings can be large or run the other way; further: nearly all actives have a fitted effect of over 60% in size
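Kinetic colorimetric format: TGR-catalysed, NADPH-driven DTNB reduction monitored via TNB absorbance. Enzyme dispensed at 20 nM; compound exposure 15 min at room temperature before reaction start.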
Lassa entry inh: Lassa virus entry inhibition | Lassa virus pseudotype entry inhibition, cell reporter | Potency, µM (highest dose often 37.9 µM), usual class: inhibitors | hit rate 1.2% among 300,000 | AID 540256; calls by dose curve; tested in HEK293 cells; further: nearly all actives have a fitted effect of over 50% in size
Hits are given with their value; – = inactive; ? = inconclusive; · = not tested or not shown; ! = a repeat was not active; [ ] = dose if it differs, or a comment. Hits are enriched below; roughly 5.4% of the tested compounds scored in any of these assays.

SMILES	FMDV inh	VACV Venus inh	MARV entry inh	VACV mCherry inh	Sm TGR block	Lassa entry inh
CCOC(=O)C=C(C(=O)OCC)C(=O)OCC	?	·	·	·	1.6µM	·
Cc1ccc(CNC(=O)C2CC3Cn4c(nc5cc(Cl)c(Cl)cc54)C3N2C)o1 (centres undefined)	–	–	·	–	44.7µM	·
FC(F)(F)c1ccccc1NC(=S)Nc1cccc(Cl)c1	–	–	–	–	25µM	–
CCN(CC)c1ccc(NC(=O)c2cnc3c(-c4ccccc4)c(C)nn3c2C)c(C)c1	?	–	·	–	–	–
O=C(CSc1ccccc1)N1CCc2c([nH]c3ccccc23)C1c1ccc(Cl)cc1 (centres undefined)	–	–	·	–	–	?
Cc1c(C(=O)N(Cc2ccc(N(C)C)cc2)Cc2ccco2)oc2cc(Br)ccc12	–	–	–	–	–	–
O=C1[C@H]2[C@@H]3[C@@H](O)[C@H](O)CC(=NOCc4ccccc4)[C@@H]3CC[C@H]2C(=O)N1C1CCCCC1	·	·	–	·	·	–
O=C(NCCN1CCCCC1)c1cc(OCC(F)(F)F)ccc1OCC(F)(F)F	–	–	–	?	–	–
Cc1nn2cc(-c3ccc(Cl)cc3)nc2s1	–	·	?	·	–	?
Cc1ccc(C(=O)Nc2ccc3c(c2)OCCO3)cc1	?	–	?	–	–	2.82µM
CCN1C(=O)c2ccccc2Sc2ccc(NC(=O)Cc3ccc(OC)c(OC)c3)cc21	–	?	·	?	–	?
COc1ccc(-c2n[nH]c3c2C(c2ccc(OC)c(OC)c2)N(c2ccccc2)C3=O)cc1 (centres undefined)	?	·	7.3µM	·	–	?
O=C1CN(CC(=O)Nc2cccc(Cl)c2Cl)c2ccccc2N1	–	·	·	·	50µM	·
Oc1ccc(CCNc2ncnc3ccc(Cl)cc23)cc1	10µM	?	·	?	–	·
Cc1cc(Oc2ccc(-c3ccccc3)cc2)n2ncnc2n1	40µM	–	–	–	–[11.4 µM]	–
Cc1cccc2c1-c1sc(C(=O)N3CCN(c4ccccc4)CC3)cc1CO2	–	–	–	–	–	·
CCc1cc2c(=O)n(Cc3ccco3)c(SCC(=O)N3CCCc4ccccc43)nc2s1	–	·	?	·	25µM	?
C/C(=N/N=C/c1ccc(N(C)C)cc1)c1ccccc1	10µM	–	?	–	–	?
COc1ccc(-c2csc(NC(=O)c3c(OC)cccc3OC)n2)cc1	–	–	–	?	–	–
NC(=O)C1CCN(S(=O)(=O)c2ccc(N3CCCCS3(=O)=O)cc2)CC1	–	–	·	–	–	?
Nc1ncn([C@@H]2O[C@H](CO)[C@@H](O)[C@H]2O)c(=O)n1	–	6.31µM	?	2.82µM!	–	4.11µM
O=C(N/N=C/c1ccc(O)c(O)c1)c1cccc(S(=O)(=O)N2CCCCC2)c1	–	–	–	–	–	–
Cc1ccccc1C(OCCN(C(C)C)C(C)C)c1ccccc1 (centres undefined)	?	–	?	–	–	4µM
O=C1CC(N2CCC(O)CC2)C(=O)N1c1ccc(Br)cc1 (centres undefined)	–	–	–	·	56µM	–
Cc1ccc(S(=O)(=O)N(CC(=O)O)Cc2ccco2)cc1	–	·	·	·	?	·
SMILES	FMDV inh	VACV Venus inh	MARV entry inh	VACV mCherry inh	Sm TGR block	Lassa entry inh
O=C(Cc1ccccc1)Nc1sc2c(c1C(=O)Nc1ccccc1Cl)CCC2	–	–	·	–	–	–
Cc1ccc(/C=[N+](\[O-])c2ccc(N(C)C)cc2)c2nsnc12	–	–	?	–	28µM	?
C#CCOCCOCCOCCNc1nc(N2CCN(C(=O)CCCCCCCCCCNC(=O)[C@H](CCCCN)n3cc(CCO)nn3)CC2)nc(N2CCN(C(=O)CCCCCCCCCCNC(=O)[C@H](CCCCN)n3cc(C[C@@H](C)CC)nn3)CC2)n1	?	10µM	·	–	50µM	·
CC(=O)Oc1ccc(C(=O)NCCc2ccccc2)cc1	–	–	?	–	–	7.1µM
CC(C)=CCC/C(C)=C/CNC(=O)C[C@H]1C[C@H](C(=O)N(C(C)C)C(C)C)[C@@]2(C)c3[nH]c4cc(-c5ccco5)ccc4c3CCN2C1=O	–	?	·	10µM	·	·
CCOc1ccc(/C=C2\SC(=S)N(CCCC(=O)NCCCN3CCOCC3)C2=O)cc1	11µM	–	?	–	–	?
COc1ccc(-c2nc3scc(CCNS(=O)(=O)c4ccc5c(c4)OCCO5)n3n2)cc1	–	–	·	–	–	–
CC(C)(C)c1cc([N+](=O)[O-])cc(C(C)(C)C)c1O	?	·	6.51µM	·	–	16.4µM
C=CCc1ccccc1OCCn1c(C2CC(=O)N(Cc3ccc(F)cc3)C2)nc2ccccc21 (centres undefined)	?	–	–	–	–	–
CSc1ncccc1C(=O)N1CCOc2ccc(C(C)(O)CCn3cccn3)cc2C1 (centres undefined)	–	–	·	–	·	·
CCCn1c(N)c(C(=O)CSc2nc3ccccc3s2)c(=O)[nH]c1=O	?	–	?	11µM	–	?
O=C(Nc1ccc(-c2cn3cccnc3n2)cc1)c1ccccc1F	–	?	·	–	–	–
O=C(NC1CC1)[C@@H]1C[C@H](Sc2nc3ccccc3[nH]2)CN1CC1CCCCC1	–	–	·	–	·	·
NC(=O)N/N=C\c1cc(Br)ccc1O	–	–	–	–	–	–
CN(C)/C=N/c1nc(Sc2ccc(C(F)(F)F)cc2[N+](=O)[O-])n[nH]1	–	–	–	–	–	–
COc1ccc(N2C(=O)C3C4C=CC(C5CC45)C3C2=O)c([N+](=O)[O-])c1 (centres undefined)	–	–	–	·	–	–
O=C1C=C2C=C[C@@H]3C[C@@]2(O1)[C@H]1CCCCN31	?	14µM	·	?	·	·
Fc1ccc(Nc2nc(N3CCOCC3)c3ccccc3n2)cc1	?	–	15.8µM	·	–	?
Clc1cccc(Cc2c(-c3ccco3)nc3ccc(Br)cn23)c1	25.1µM	–	·	–	·	·
CCC1CN(C(=O)N2CCC(C(=O)NCc3ccc(N(C)C)cc3)CC2)c2ccccc2O1 (centres undefined)	–	–	·	–	–	–
CCOc1ccc2oc(=O)cc(CN3CCN(c4ccc(OC)cc4)CC3)c2c1	–	–	–	–	–	–
O=C(OC1CCN(CCCl)CC1)C(c1ccccc1)c1ccccc1	16µM	?	10µM	–	–	·
CN(C)S(=O)(=O)c1cccc(NC(=O)CSc2nc3ccccc3n2-c2ccccc2)c1	–	?	?	?	–	?
CN(c1ccccc1)S(=O)(=O)c1cccc(C(=O)OCC(=O)NCc2ccccc2)c1	–	–	?	–	·	–
Cc1ccc(-c2cc(C(=O)NCc3ccco3)c3ccccc3n2)s1	–	–	?	·	28µM	–
CC(C)(C)NC(=O)c1cccc(NC(=O)c2ccc3c(c2)C(=O)N(C(C)(C)C)C3=O)c1	25.1µM	–	?	–	–	?
Cc1ccc(NC(=O)Cn2c(O)c(N=NC(N)=S)c3ccccc32)cc1	–	0.282µM	8.91µM	?	–	?

Source: PubChem
